Experimental data published in ChEMBL document CHEMBL2218924, “A broad activity screen in support of a chemogenomic map for kinase signalling research and drug discovery” (Biochem J, 2013).

biological target: Serine/threonine-protein kinase PAK 2 (Homo sapiens) (UniProt Q13177); conditions: at 1 µM
Sequence (Q13177 whole entry): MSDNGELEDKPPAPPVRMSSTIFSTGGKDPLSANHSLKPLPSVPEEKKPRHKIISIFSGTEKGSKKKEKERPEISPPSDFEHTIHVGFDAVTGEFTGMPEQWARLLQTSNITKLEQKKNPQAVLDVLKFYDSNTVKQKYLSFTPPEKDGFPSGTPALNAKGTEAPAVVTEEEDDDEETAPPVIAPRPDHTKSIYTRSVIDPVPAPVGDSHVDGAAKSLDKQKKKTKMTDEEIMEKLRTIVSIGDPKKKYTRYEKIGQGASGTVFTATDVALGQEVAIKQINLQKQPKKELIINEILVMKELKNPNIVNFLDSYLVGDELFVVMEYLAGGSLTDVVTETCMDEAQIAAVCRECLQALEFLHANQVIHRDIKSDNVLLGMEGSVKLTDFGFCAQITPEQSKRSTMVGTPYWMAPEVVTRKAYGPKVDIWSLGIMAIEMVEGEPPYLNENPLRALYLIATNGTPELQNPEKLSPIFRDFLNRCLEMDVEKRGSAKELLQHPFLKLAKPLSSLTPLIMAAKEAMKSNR

Row | SMILES | residual activity [%]
1 | O=[N+]([O-])/C=C/c1ccc2c(c1)OCO2 | 111
2 | COc1cc2ncnc(Nc3ccc(OCc4ccccc4)cc3)c2cc1OC | 113
3 | CC(C)[C@H](CO)Nc1nc(Nc2cccc(Cl)c2)c2ncn(C(C)C)c2n1 | 99
4 | C[S+]([O-])c1ccc(-c2nc(-c3ccc(F)cc3)c(-c3ccncc3)[nH]2)cc1 (configuration not stated) | 110
5 | COC(=O)[C@@]1(O)C[C@H]2O[C@]1(C)n1c3ccccc3c3c4c(c5c6ccccc6n2c5c31)C(=O)NC4 | 19
6 | c1cc(-c2cnn3cc(-c4ccc(OCCN5CCCCC5)cc4)cnc23)ccn1 | 118
7 | CC(C)(C)c1cc(C=C(C#N)C#N)cc(Br)c1O | 125
8 | O=C1c2ccccc2-c2nc3nnnn3nc21 | 101
9 | COc1cc(OC)c(/C=C2\C(=O)Nc3ccccc32)c(OC)c1 | 97
10 | O=c1[nH]c2ccccc2n1C1CCN(Cc2ccc(-c3nc4cc5[nH]cnc5cc4nc3-c3ccccc3)cc2)CC1 | 103
11 | N/C(=N\[N+](=O)[O-])N/N=C\c1ccc(-c2cccc([N+](=O)[O-])c2)o1 | 98
12 | CCc1nc(-c2ccc(OC)cc2)[nH]c1-c1ccncc1 | 107
13 | O=C1Nc2ccc3ncsc3c2/C1=C/c1c[nH]cn1 | 96

biological target: Serine/threonine-protein kinase PAK 2 (Homo sapiens) (UniProt Q13177); conditions: at 10 µM

Row | SMILES | residual activity [%]
14 | O=[N+]([O-])/C=C/c1ccc2c(c1)OCO2 | 100
15 | COc1cc2ncnc(Nc3ccc(OCc4ccccc4)cc3)c2cc1OC | 99
16 | CC(C)[C@H](CO)Nc1nc(Nc2cccc(Cl)c2)c2ncn(C(C)C)c2n1 | 79
17 | C[S+]([O-])c1ccc(-c2nc(-c3ccc(F)cc3)c(-c3ccncc3)[nH]2)cc1 (configuration not stated) | 100
18 | COC(=O)[C@@]1(O)C[C@H]2O[C@]1(C)n1c3ccccc3c3c4c(c5c6ccccc6n2c5c31)C(=O)NC4 | 2
19 | c1cc(-c2cnn3cc(-c4ccc(OCCN5CCCCC5)cc4)cnc23)ccn1 | 103
20 | CC(C)(C)c1cc(C=C(C#N)C#N)cc(Br)c1O | 104
21 | CCn1cnc2c(Nc3cccc(Cl)c3)nc(N[C@@H]3CCCC[C@@H]3N)nc21 | 73
22 | O=C1c2ccccc2-c2nc3nnnn3nc21 | 75
23 | O=c1[nH]c2ccccc2n1C1CCN(Cc2ccc(-c3nc4cc5[nH]cnc5cc4nc3-c3ccccc3)cc2)CC1 | 85
24 | N/C(=N\[N+](=O)[O-])N/N=C\c1ccc(-c2cccc([N+](=O)[O-])c2)o1 | 95
25 | CCc1nc(-c2ccc(OC)cc2)[nH]c1-c1ccncc1 | 110
26 | O=C1Nc2ccc3ncsc3c2/C1=C/c1c[nH]cn1 | 54
27 | COc1ccc2c(c[n+](C)c3c4cc5c(cc4ccc23)OCO5)c1OC | 81

biological target: Serine/threonine-protein kinase PAK 4 (Homo sapiens) (UniProt O96013); conditions: at 1 µM
Sequence (O96013 whole entry, looked up): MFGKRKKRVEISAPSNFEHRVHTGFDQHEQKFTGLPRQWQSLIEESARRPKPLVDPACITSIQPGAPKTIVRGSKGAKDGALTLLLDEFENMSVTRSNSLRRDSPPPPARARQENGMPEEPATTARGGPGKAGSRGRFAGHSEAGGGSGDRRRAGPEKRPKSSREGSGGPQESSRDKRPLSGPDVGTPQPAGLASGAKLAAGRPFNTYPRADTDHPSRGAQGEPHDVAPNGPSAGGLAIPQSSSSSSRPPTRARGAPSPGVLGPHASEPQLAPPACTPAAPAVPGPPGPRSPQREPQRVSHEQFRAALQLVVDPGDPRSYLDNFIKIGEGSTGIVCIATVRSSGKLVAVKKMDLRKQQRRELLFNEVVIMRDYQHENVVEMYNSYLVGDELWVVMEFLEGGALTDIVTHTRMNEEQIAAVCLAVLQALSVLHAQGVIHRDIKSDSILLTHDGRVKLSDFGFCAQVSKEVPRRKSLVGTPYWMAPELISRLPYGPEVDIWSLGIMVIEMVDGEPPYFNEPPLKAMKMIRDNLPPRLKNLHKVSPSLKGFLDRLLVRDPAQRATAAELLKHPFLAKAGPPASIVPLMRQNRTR

Row | SMILES | residual activity [%]
28 | O=[N+]([O-])/C=C/c1ccc2c(c1)OCO2 | 91
29 | COc1cc2ncnc(Nc3ccc(OCc4ccccc4)cc3)c2cc1OC | 107
30 | CC(C)[C@H](CO)Nc1nc(Nc2cccc(Cl)c2)c2ncn(C(C)C)c2n1 | 31
31 | C[S+]([O-])c1ccc(-c2nc(-c3ccc(F)cc3)c(-c3ccncc3)[nH]2)cc1 (configuration not stated) | 106
32 | COC(=O)[C@@]1(O)C[C@H]2O[C@]1(C)n1c3ccccc3c3c4c(c5c6ccccc6n2c5c31)C(=O)NC4 | 3
33 | c1cc(-c2cnn3cc(-c4ccc(OCCN5CCCCC5)cc4)cnc23)ccn1 | 84
34 | CC(C)(C)c1cc(C=C(C#N)C#N)cc(Br)c1O | 113
35 | O=C1NC(=O)c2c1c1c3ccccc3n3c1c1c2c2ccccc2n1C1CCC3O1 | 84
36 | CCn1cnc2c(Nc3cccc(Cl)c3)nc(N[C@@H]3CCCC[C@@H]3N)nc21 | 30
37 | O=c1[nH]c2ccccc2n1C1CCN(Cc2ccc(-c3nc4cc5[nH]cnc5cc4nc3-c3ccccc3)cc2)CC1 | 98
38 | CCc1nc(-c2ccc(OC)cc2)[nH]c1-c1ccncc1 | 111
39 | O=C1Nc2ccc3ncsc3c2/C1=C/c1c[nH]cn1 | 67

biological target: Serine/threonine-protein kinase PAK 4 (Homo sapiens) (UniProt O96013); conditions: at 10 µM

Row | SMILES | residual activity [%]
40 | O=[N+]([O-])/C=C/c1ccc2c(c1)OCO2 | 93
41 | COc1cc2ncnc(Nc3ccc(OCc4ccccc4)cc3)c2cc1OC | 97
42 | CC(C)[C@H](CO)Nc1nc(Nc2cccc(Cl)c2)c2ncn(C(C)C)c2n1 | 4
43 | C[S+]([O-])c1ccc(-c2nc(-c3ccc(F)cc3)c(-c3ccncc3)[nH]2)cc1 (configuration not stated) | 106
44 | COc1ccc2c(c1)/C(=C/c1cnc[nH]1)C(=O)N2 | 46
45 | COC(=O)[C@@]1(O)C[C@H]2O[C@]1(C)n1c3ccccc3c3c4c(c5c6ccccc6n2c5c31)C(=O)NC4 | 0
46 | c1cc(-c2cnn3cc(-c4ccc(OCCN5CCCCC5)cc4)cnc23)ccn1 | 77
47 | CC(C)(C)c1cc(C=C(C#N)C#N)cc(Br)c1O | 100
48 | O=C1NC(=O)c2c1c1c3ccccc3n3c1c1c2c2ccccc2n1C1CCC3O1 | 64
49 | CCn1cnc2c(Nc3cccc(Cl)c3)nc(N[C@@H]3CCCC[C@@H]3N)nc21 | 7
50 | O=c1[nH]c2ccccc2n1C1CCN(Cc2ccc(-c3nc4cc5[nH]cnc5cc4nc3-c3ccccc3)cc2)CC1 | 74
51 | CCc1nc(-c2ccc(OC)cc2)[nH]c1-c1ccncc1 | 100
52 | O=C1Nc2ccc3ncsc3c2/C1=C/c1c[nH]cn1 | 22
